# A selection: hits, their analogues and other compounds. The true share with any hit is near 12%.
# PLK1 PBD block: PLK1 (human) polo-box domain binding inhibition | Potency, µM, inactives show max response, negative = inhibition, hits mostly inhibitors | hit rate 2.8% among 360,000 | AID 720504 | Plk1 PBD binding of FITC phosphopeptide, fluorescence polarization | P53350; also: potency is read from the fitted curve at half-maximal effect; series mostly up to about 57 µM; % is scaled to controls: 0 for no effect and ±100 for the full control effect; nearly all actives have a fitted effect of over 65% in size
# G9a inh: G9a (human) methyltransferase inhibition; Potency, µM (titrated, usually from 102 µM), without a hit: top-dose activity, negative = inhibition, usual class: inhibitors; Q96KQ7; G9a H3K9 monomethylation, AlphaScreen, 2 h; hit rate 8.8% among 350,000; also: potency is read from the fitted curve at half-maximal effect; % is scaled to controls: 0 for no effect and ±100 for the full control effect; nearly all actives have a fitted effect of over 75% in size
#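 AlphaScreen detection with an anti-monomethyl H3K9 antibody quantified product after a 2 h room-temperature reaction containing 500 nM biotinylated H3K9 peptide, 20 µM SAM and 20 nM enzyme, which had been preincubated 15 min with compound.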
# JMJD2A Tudor: JMJD2A Tudor domain (human) inhibition. AlphaScreen JMJD2A-Tudor / H3K4me3 peptide binding. Potency, µM (series often up to 114 µM), for inactives: top-dose activity change, negative = inhibition, hits mostly inhibitors. hit rate 4.4% among 390,000. AID 504339; also: potency is read from the fitted curve at half-maximal effect; % is scaled to controls: 0 for no effect and ±100 for the full control effect; nearly all actives have a fitted effect of over 50% in size
# BAZ2B inh: BAZ2B (human) inhibition | Q9UIF8 | AlphaScreen BAZ2B-H3K14Ac peptide displacement | Potency, µM (highest dose often 114 µM), for the others: top-dose activity change, negative = inhibition, most hits filed as inhibitors | hit rate 4.4% among 360,000; also: potency is read from the fitted curve at half-maximal effect; % is scaled to controls: 0 for no effect and ±100 for the full control effect; nearly all actives have a fitted effect of over 60% in size
#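 BAZ2B (50 nM) with biotin-H3(5-23)K14Ac peptide (50 nM) in PBS pH 7.4, 0.01% Tween-20, preformed 30 min, then compound 30 min at room temperature; top concentration 110uM. AlphaScreen streptavidin donor/nickel chelate acceptor beads (10 ug/mL final), 20 min dark, signal read.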
# HP1b binding inh: blocks HP1-beta chromodomain binding to methylated histone tails; P83916; AlphaScreen HP1-beta / biotin-H3K9me3 peptide binding; Potency, µM (top dose mostly 114 µM), inactives show at the top dose activity change, negative = inhibition, hits mostly inhibitors; hit rate 0.56% among 390,000; AID 540317; also: potency is read from the fitted curve at half-maximal effect; nearly all actives have a fitted effect of over 70% in size
#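 Compound inhibition of the preformed complex between 50 nM HP1-beta and 50 nM biotinylated H3K9me3 peptide was read by AlphaScreen. Buffer was PBS pH 7.4 with 0.01% Tween-20. Incubations ran 30 min at room temperature, with 10 ug/mL donor/acceptor beads.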
# PI5P4Ka inh: inhibitors of human PI5P4K alpha | P48426 | PI5P4Kalpha enzyme, ADP-Glo luminescence, 60 min; hits give low values | max response, % | hit rate 1.2% among 330,000 | AID 652105; active = max response of -50% or lower; inconclusive = between -30% and -50%; inactive = -30% or higher; also: value at the top dose of about 77 µM; % is scaled to controls: 0 for no effect and ±100 for the full control effect
#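 Human PI5P4Kalpha with substrate in 0.038 M HEPES pH 7.4, 0.28 mM EGTA, 0.1% CHAPS, 5% DMSO; reaction started with 5 microM ATP (final), 60 min at room temperature. ADP formed read by ADP-Glo luminescence.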
# The depositor's hits bear a star; ? = inconclusive; . = no result shown; ! = not confirmed by another sample; [ ] = remark or other dose. Unless noted, calls follow the shape of the dose curve; as a rule, active = well fitted curve in the direction sought with a large enough effect; inconclusive = small, poorly fitted or top-dose-only effect, or another doubt; inactive = no such curve, though single readings can be large; an effect the other way counts as inactive or inconclusive.
SMILES,PLK1 PBD block,G9a inh,JMJD2A Tudor,BAZ2B inh,HP1b binding inh,PI5P4Ka inh
C#CCOCCOCCOCCNc1nc(N2CCN(C(=O)[C@H]([C@@H](C)CC)n3cc([C@@H](N)Cc4ccc(O)cc4)nn3)CC2)nc(N2CCN(C(=O)[C@H](Cc3ccc(O)cc3)n3cc([C@@H](N)C(C)CC)nn3)CC2)n1 (stereo partly drawn),-1.0%,?,22.4µM*,79.4µM*,7.6%,-8.7
COc1cccc(C(=O)NC(=S)Nc2cccnc2)c1,-15.6%,?,?,-3.8%,-5.8%,2.8
Cc1cccc(-n2cc(-c3ccccc3)c3c(=O)[nH]cnc32)c1,?,?,79.4µM*,44.7µM*,?,1.0
Cc1cc(OCCOCCN(C)C)ccc1Cl,-1.5%,?,28.2µM*,?,?,8.5
COc1cc(CO)ccc1OCc1nnnn1-c1ccc(C)cc1,16.8µM*,-3.8%,-20.6%,-0.9%,-3.9%,-29.4
Cc1ccc(C)c(S(=O)(=O)N2CCN(C(=O)C3CC3C)CC2)c1 (stereo not drawn),-2.5%,1.9%,-6.9%,11.9%,28.5%,-4.2
COc1ccc(CNC(=O)C2CCCN(c3ncnc4c3nc3n4CCCCC3)C2)cc1 (stereo not drawn),?,17.6%,-19.8%,-2.3%,5.6%,-9.5
COc1ccccc1NC(=O)CCN1CC(C)OC(C)C1 (stereo not drawn),-7.6%,9.7%[59 µM],-9.9%,7.9%,12.4%,-1.6
COc1cc(CN(C(=O)COc2ccc(C)c(C)c2)c2ccccn2)cc(OC)c1OC,.,10.3%[59 µM],-15.6%,-16.8%,7.4%,.
COc1ccc(NC(=O)CSc2nc3nc(C)cc(C)c3c(=O)[nH]2)cc1,-22.2%,-0.8%[0.501 µM],-21.0%,-9.3%,8.5%[57 µM],-13.2
N#C/C(=C/c1cn(CC(=O)O)c2ccccc12)C(=O)Nc1ccccc1,-4.8%,?,-6.8%,-27.6%,14.5%,-1.4
COc1ccccc1NC(=O)c1sc2nc3n(c(=O)c2c1C)N=C(c1cccc(Br)c1)CS3,.,11.5%[59 µM],-7.0%,-1.0%,22.9%,.
C/C(=N/Nc1ccc(C)cc1)C1(C)N(O)C(C)(C)C(c2ccco2)=[N+]1[O-] (stereo not drawn),-19.3%,7.08µM*,-33.8%,?,10.3%,-5.7
CC(C)CN(C[C@@H](OP(=O)(O)O)[C@H](Cc1ccccc1)NC(=O)O[C@@H]1CCOC1)S(=O)(=O)c1ccc(N)cc1,.,14.6%[12.7 µM],.,.,.,.
O=C(CCCSc1nc2ccccc2[nH]1)NCc1ccccc1Cl,-5.2%,35.5µM*,-16.6%,-2.4%,?,8.9
CCCCCOC(=O)c1[nH]c2c(c1C)C(=O)CC(c1ccco1)C2 (stereo not drawn),23.8µM*,39.8µM*,35.5µM*,56.2µM*,?,?
O=C(N/N=C/c1cc([N+](=O)[O-])ccc1O)c1ccc(COc2ccc3c(c2)CCC3)o1,?,.,?,44.7µM*,?,-56.1*
COc1ccccc1C(=O)NNC(=O)C(=O)N1CCCCC1,-4.1%,.,?,?,17.6%,-1.7
C[C@@H]1NC(=O)[C@H](CCC(N)=O)NC(=O)c2cc([N+](=O)[O-])cc(I)c2NCC[C@@H](C(N)=O)NC1=O,-20.4%,11.2µM*,-35.3%,?,4.3%,-7.5
Cc1cc(O)c(C(c2ccccc2)N2CCN(c3ccccc3)CC2)c(=O)n1Cc1ccco1 (stereo not drawn),.,?,-28.2%,-11.5%,20.2%[57 µM],.
CC(=O)N1CCCc2ccc(NC(=O)c3ccc(OC(C)C)cc3)cc21,.,-0.4%[12.7 µM],12.3%,-5.9%,23.5%,.
COC(=O)c1cc(N2CCN(C)CC2)nc2ccccc12,-21.4%,11.2µM*,-22.1%,?,57.6%,-4.1
COc1ccc2c(c1O)C(=O)c1ccccc1C2=O,.,8.7%[12.7 µM],.,-24.2%,.,.
Cc1nn(C)cc1C(=O)Nc1ccc2c(c1)OCCO2,-25.9%,31.6µM*,-10.3%,3.4%,-5.0%,0.5
C=C1Nc2ccccc2C(=O)N1c1ccc(C(=O)N2CCN(C(=O)c3ccco3)CC2)cc1,.,.,0.0%,.,40.1%,.
SMILES,PLK1 PBD block,G9a inh,JMJD2A Tudor,BAZ2B inh,HP1b binding inh,PI5P4Ka inh
CN(C)c1ccc(C(CNS(=O)(=O)c2ccc(F)cc2)N2CCOCC2)cc1 (stereo not drawn),.,-17.7%[59 µM],-30.8%,-32.2%,10.3%,.
COc1ccc(N2CCN(C(=O)Cc3coc4cc(C)ccc34)CC2)cc1,-7.5%,44.7µM*,-29.7%[57.1 µM],39.8µM*,-12.2%,2.7
Cc1cc(=O)oc2cc(OCC(=O)NCCCn3ccnc3)ccc12,-10.1%,-7.4%[59 µM],8.9%,-19.2%,24.8%,-0.8
COc1ccc(N2CCN(C(=O)/C=C/c3ccco3)CC2)cc1,-6.8%,31.6µM*,-25.5%,-29.8%,18.1%,-0.7
COC(=O)c1ccc2c(c1)NC(=O)CS2,21.2µM*,39.8µM*,-11.3%,-20.2%,-4.0%,-4.3
FC(F)(F)c1cccc(NCc2n[nH]c(=S)n2C2CCCCC2)c1,-1.3%,28.2µM*,?,?,31.9%,7.1
CN(C)CCNc1oc(COc2ccc(Cl)cc2Cl)nc1C#N,-6.4%,.,-35.2%,-7.6%,9.8%,.
Cc1ccc(Nc2nc3ccccc3o2)cc1F,2.99µM*,6.5%,11.2µM*,16.5%,-3.4%,?
C#CCOCCOCCOCCNc1nc(N2CCN(C(=O)[C@H](CCCCN)n3cc([C@@H](N)C(C)CC)nn3)CC2)nc(N2CCN(C(=O)[C@H](Cc3cc4ccccc4[nH]3)n3cc([C@@H](N)CC(C)C)nn3)CC2)n1 (stereo partly drawn),-19.4%,?,35.5µM*,31.6µM*,-11.0%,-56.6*
COc1ccc(NC(=O)c2nc(S(=O)(=O)Cc3ccc(C)cc3)ncc2Cl)cc1,.,?,-14.8%,1.9%,33.5%,.
O=c1[nH][nH]c2cc(=O)n(-c3ccc(Cl)cc3)nc12,-20.9%,39.8µM*,?,50.1µM*,-12.5%,-26.6
COC(=O)c1sc(=S)n(-c2cc(F)ccc2F)c1N,13.4µM*,12.1%[0.501 µM],?,56.2µM*,?,.
O=c1[nH]cnc2c1c(-c1ccccc1)cn2-c1ccc(Br)cc1,-12.7%,4.5%[59 µM],-3.8%,0.9%,1.6%,2.1
Cc1[nH]c2c([N+](=O)[O-])cccc2c1C,-2.3%,.,?,20.2%,-28.2%,6.0
O=C1CCCCC(=O)[C@H](OC(=O)c2ccccc2)C[C@H](c2ccccc2)O1,-2.9%,.,.,.,.,1.1
COc1ccc(C2NN=C(c3ccc(C)cc3)S2)cc1 (stereo not drawn),?,31.6µM*,-12.0%,10.6%,18.4%,0.7
CC(=O)Nc1ccc(-c2csc(N/N=C\c3ccncc3)n2)cc1,-16.7%,8.91µM*,?,-12.9%,4.9%,-23.2
CCCCn1c(=N)c(S(=O)(=O)c2ccc(C)cc2)cc2c(=O)n3cc(C)ccc3nc21,.,4.6%[59 µM],0.9%,1.1%,11.8%,.
COc1cc(C2/C(=C(\O)c3ccc4c(c3)OCCO4)C(=O)C(=O)N2Cc2ccco2)ccc1O (stereo not drawn),-6.6%,50.1µM*,-29.0%,-34.1%,4.6%,5.2
CC(=O)c1nn(-c2ccc(Cl)cc2)c(=O)[nH]c1=O,-3.4%,1.9%,-10.7%,2.7%,33.1%,-2.9
COc1cc(C(=O)CSc2nncn2C)cc(OC)c1OC,-6.2%,39.8µM*,-14.2%,?,42.5%,-13.9

# Screens from PubChem BioAssay.
